# IL1B secr inh: inflammasome signaling inhibition, IL-1 beta readout | THP-1 LPS/ATP IL-1B secretion, AlphaLISA, 16 h; hits give low values | activity change, % at 57.5 µM | hit rate 4.7% among 360,000 | AID 743279; in the data active = activity change below about -50%; inconclusive = mostly about -30% to -49%; also: % is scaled to controls: 0 for no effect and ±100 for the full control effect
#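 Secreted IL-1B measured by AlphaLISA bead assay after 16 h compound exposure of THP-1 cells; compounds (final up to 57.5 uM) added 1 h before LPS (250 ng/mL) and ATP (1.25 mM) stimulation; lower signal means less secretion.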
# TGFb inhibitor: inhibitors of TGF-b signaling. hit rate 1.2% among 410,000. HepG2 CAGA-GFP TGF-b/SMAD3 reporter, GFP fluorescence, 18 h; TGF-beta stimulated, 500 pg/mL final. Potency, µM (series often up to 46.1 µM), without a hit: at the top dose activity, negative = inhibition, usual class: inhibitors; also: potency is read from the fitted curve at half-maximal effect; % is scaled to controls: 0 for no effect and ±100 for the full control effect; nearly all actives have a fitted effect of over 65% in size
#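 GFP signal (ex488/em500-530) from TGF-beta-stimulated HEPG2 CAGA-GFP cells, 500 pg/mL final, 18 h at 37 degrees C in DMEM plus 1% FBS, normalized to unstimulated and DMSO-stimulated controls.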
# DT40 TDP1 no CPT: qHTS for Inhibitors of human tyrosyl-DNA phosphodiesterase 1 (TDP1): qHTS in cells in absence of CPT; DT40 Tdp1-/- hTDP1 cells, no CPT, ATP luminescence, 48 h; Potency, µM (doses to about 46.2 µM), for the others: top-dose activity change, negative = growth inhibition, hits mostly inhibitors; hit rate 15% among 420,000; also: potency is read from the fitted curve at half-maximal effect; % is scaled to controls: 0 for no effect and ±100 for the full control effect; nearly all actives have a fitted effect of over 55% in size
#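 Chicken DT40 Tdp1-/- cells complemented with human TDP1, screened without camptothecin (DMSO vehicle only), 400 cells/well. Compounds pin-transferred, cells incubated at 37 °C for at least 48 hr. Growth read as ATP-dependent luminescence (CellTiter-Glo, 30 min at RT).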
# TDP1 inh: blocks human tyrosyl-DNA phosphodiesterase 1; recombinant TDP1, AlphaScreen DNA substrate cleavage; Potency, µM (doses to about 130 µM), for the others: top-dose activity change, negative = inhibition, actives largely listed as inhibitors; hit rate 0.28% among 350,000; Q9NUW8; AID 485290; also: potency is read from the fitted curve at half-maximal effect; % is scaled to controls: 0 for no effect and ±100 for the full control effect; nearly all actives have a fitted effect of over 40% in size
# Target sequence (Q9NUW8 whole entry, looked up): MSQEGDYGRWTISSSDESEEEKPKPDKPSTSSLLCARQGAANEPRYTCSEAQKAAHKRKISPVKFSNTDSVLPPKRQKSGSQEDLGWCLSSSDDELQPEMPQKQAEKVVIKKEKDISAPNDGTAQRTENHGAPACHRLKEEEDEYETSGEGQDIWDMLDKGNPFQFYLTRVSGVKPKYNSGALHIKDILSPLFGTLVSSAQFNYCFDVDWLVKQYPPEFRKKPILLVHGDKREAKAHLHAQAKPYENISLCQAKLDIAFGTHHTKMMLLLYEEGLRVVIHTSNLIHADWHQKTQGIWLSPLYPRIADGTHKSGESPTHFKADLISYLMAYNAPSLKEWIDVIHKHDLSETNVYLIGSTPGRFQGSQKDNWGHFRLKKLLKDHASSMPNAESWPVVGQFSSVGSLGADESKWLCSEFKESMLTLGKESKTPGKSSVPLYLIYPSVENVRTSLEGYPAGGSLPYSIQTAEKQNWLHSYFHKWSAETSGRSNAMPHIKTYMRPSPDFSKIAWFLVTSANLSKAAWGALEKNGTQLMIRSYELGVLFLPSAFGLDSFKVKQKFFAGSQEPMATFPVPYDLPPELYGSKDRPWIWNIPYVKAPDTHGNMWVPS
#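 Compounds were preincubated with Tdp1 (1 nM final) for 15 min at room temperature before substrate (15 nM final) started a 5 min reaction; beads (10 ug/ml final) were then added for 10 min before AlphaScreen detection.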
# DT40 TDP1 CPT: DT40-hTDP1 cell growth loss with CPT | chicken DT40 Tdp1-/-;hTDP1 cells + 20 nM CPT, ATP luminescence, 48 h | Potency, µM (doses to about 46.2 µM), inactives show at the top dose activity change, negative = growth inhibition, actives largely listed as inhibitors | hit rate 12% among 420,000 | AID 686979; also: potency is read from the fitted curve at half-maximal effect; % is scaled to controls: 0 for no effect and ±100 for the full control effect; nearly all actives have a fitted effect of over 55% in size
#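 Cell growth measured by CellTiter-Glo luminescence after a minimum 48 h, 37 C compound exposure with 20 nM CPT in Tdp1-knockout DT40 cells stably expressing hTDP1, seeded 400/well; qHTS titration format.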
# HepG2 viability: HepG2 cytotoxicity, counter-screen for TGF-b inhibitors; HepG2 CAGA-GFP viability, ATP luminescence, 18 h; hit rate 0.76% among 410,000; Potency, µM (series often up to 46.1 µM), for inactives: at the highest dose activity change, negative = cytotoxicity, most hits filed as cytotoxic; AID 588856; also: potency is read from the fitted curve at half-maximal effect
#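 CellTiter-Glo luminescence gave cytotoxicity after 18 hours at 37 degrees C. The cells were HepG2 CAGA-GFP in 1% FBS DMEM, stimulated with 500 pg/mL TGF-beta after compound addition. %Activity was normalised to no-cell wells (complete cell-killing) and DMSO (no toxicity), and curves were fitted and classified.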
# * hit, by the source's call; u = inconclusive; x = no result given; [ ] = another dose, or the depositor's remark. Most compounds without a hit are left out; they make up all but 18% or so of the library. Unless noted, calls follow the shape of the dose curve; as a rule, active = well fitted curve in the direction sought with a large enough effect; inconclusive = small, poorly fitted or top-dose-only effect, or another doubt; inactive = no such curve, though single readings can be large; an effect the other way counts as inactive or inconclusive.
SMILES,IL1B secr inh,TGFb inhibitor,DT40 TDP1 no CPT,TDP1 inh,DT40 TDP1 CPT,HepG2 viability
CCOC(=O)c1cc2c(=O)n3ccccc3nc2n(CC(C)C)c1=NC(=O)c1cc2ccccc2o1,x,6.9%,-1.4%,8.8%,-2.1%,-2.0%
Cc1ccc(S(=O)(=O)N2CCOCC2)cc1NC(=O)CSc1nnc(C2CC2)n1C1CC1,4.0,-9.5%,11.8%,-0.2%,-11.1%,-3.8%
Cc1cccc(C(=O)N/C(=C\c2ccco2)C(=O)N2CCCC2)c1,8.9,2.4%,-25.2%,-0.3%,-2.5%,-0.2%
COCCCNC(=O)/C(C#N)=C/c1c(N2CCN(c3ccccc3)CC2)nc2c(C)cccn2c1=O,-6.6,u,16.4µM*,x,u,-15.8%
N#CC1=C(N)Oc2c(oc(CO)cc2=O)C1c1ccccc1[N+](=O)[O-] (stereo not given),x,-11.7%,-12.1%,0.0%,20.7%,-14.4%
Cc1ccc(C2=NNC(c3ccc(Cl)cc3)=Nc3ccccc32)o1,-1.6,-17.1%,11.6µM*,0.0%,13µM*,5.9%
Cc1cccc(C)c1OCC(O)CN1CCC(CN2C(=O)c3cccc4cccc(c34)C2=O)CC1 (stereo not given),-17.0,-10.0%,8.2µM*,0.5%,11.6µM*,-19.4%
CC(=O)Nc1c(I)c(C(=O)N[C@H]2C(O)O[C@H](CO)[C@@H](O)[C@@H]2O)c(I)c(N(C)C(C)=O)c1I (stereo not given in full),28.8,1.2%,16.0%,x,1.0%,8.9%
COc1ccc(/C=C/C(=O)c2cc(F)ccc2OC(=O)c2ccc(OC)c(OC)c2)cc1OC,-29.1,-0.4%,-68.8%,-6.3%,u,-29.7%
[O-]C1=N/[N+](=C/c2ccccc2Cl)CC1,3.5,-0.2%,-5.2%,8.8%,-20.4%,-30.8%
CCCCCCNC(=O)N[C@@H](C(=O)NCCC[C@H]1CN2C(=NC[C@@H]2Cc2ccccc2)N1CCc1cccc(OC)c1)C(C)C,-90.7*,u,4.61µM*,4.7%,4.11µM*,-23.8%
Cc1occc1C(=O)NNC(=O)Nc1ccc(Cl)c(Cl)c1,-12.4,16.3%,u,0.6%,14.6µM*,2.9%
CSc1nc(C(=O)N2CCCC(N3CCN(c4ccccc4C)CC3)C2)cs1 (stereo not given),4.6,4.8%,18.4µM*,7.1%,20.6µM*,-34.9%
CCOC(=O)Nc1sc2nc(C)cc(C)c2c1-n1cccc1,-11.4,0.0%,9.2µM*,1.0%,23.1µM*,-18.7%
Cn1c(=S)[nH]c2cc(C(=O)N3CCN(C(=O)c4ccccc4)CC3)ccc2c1=O,x,x,-23.0%,x,-5.7%,x
O=C(OCc1ccccc1)C1CCCN1C(=O)c1cccs1 (stereo not given),17.3,4.1%,-2.9%,3.1%,-4.5%,-2.8%
C/C=C(\C)C(=O)O[C@H](c1cc2ccc(=O)oc2cc1OC)[C@@H](O)C(C)(C)O,55.9,2.3%,21.6%,0.4%,4.0%,1.1%
C=CC[C@@H](CC(=O)N(CCO)Cc1ccccc1)C(=O)N[C@@H](COC(=O)[C@H](CC=C)CC(=O)OC(C)(C)C)Cc1c[nH]c2ccccc12,-72.2*,u,u,3.1%,u,7.6%
Cc1cc(C)cc(NC(=O)CC23CC4CC(C2)CC(n2nnc(C)n2)(C4)C3)c1,-74.8*,-29.1%,-13.5%,1.1%,u,-17.2%
Cc1cccc(C)c1NC(=O)NC1(C(=O)NCC2CCCO2)CCCCC1 (stereo not given),20.4,-2.9%,1.3%,6.7%,6.1%,-8.8%
CCN1CCN(Cc2ccc(NC(=O)c3cc(NC(=O)c4ccno4)cc(OC)c3)cc2C(F)(F)F)CC1,u,u,23.1µM*,3.5%,u,-50.2%
Cc1cc(C(=O)N2CCCC(C(=O)c3ccc4ccccc4c3)C2)nn1C (stereo not given),-8.7,-23.7%,20.6µM*,2.7%,u,-12.5%
COc1ccccc1N1CCN(C(=O)CSc2ncnc3scc(-c4ccccc4)c23)CC1,-16.4,-26.1%,16.4µM*,3.0%,u,-25.8%
COc1ccc(-c2cn(-c3ccc(Br)cc3)c3[n+]2CCS3)cc1,-75.6*,u,6.51µM*,2.7%,8.2µM*,-8.5%
Cc1cccc(Nc2cc(=O)n(C)c(=O)[nH]2)c1,54.9,11.6%,-18.7%,8.4%,-23.5%,-0.4%
SMILES,IL1B secr inh,TGFb inhibitor,DT40 TDP1 no CPT,TDP1 inh,DT40 TDP1 CPT,HepG2 viability
CCNc1nc(N2CCCC2)nc(N2CCCC2)n1,-0.4,-6.1%,u,-2.5%,u,-5.6%
CCN(c1ccccc1)C1SC(=O)N(c2ccccc2)C1=O (stereo not given),x,x,-4.7%,x,0.7%,x
CN(C)c1ncc2nc(-c3ccc(Cl)cc3)c(=O)n(-c3ccccc3)c2n1,x,x,0.3%,x,-3.2%,x
C=CCn1c(SCC(=O)Nc2ccc(F)cc2F)nnc1-c1cnccn1,u,-7.6%,-5.4%,2.0%,2.0%,9.6%
COc1ccc(/C=N/Nc2ncnc3scc(-c4ccccc4)c23)cc1OC,-8.6,-22.2%,u,9.0%,u,-23.4%
CC(C)=CCCC1=CC[C@H](C(=O)O)[C@H](C(=O)O)C1,x,x,0.2%[9.04 µM],-1.9%,3.1%[9.04 µM],x
CCCc1c(C)nc2ccc(OC)cc2c1SCCC(=O)O,30.6,4.5%,8.2µM*,5.8%,u,-1.9%
CCOC(=O)c1ccc(NC(=O)c2cccc(S(=O)(=O)N3c4ccccc4CC3C)c2)s1 (stereo not given),17.5,u,6.51µM*,2.7%,16.4µM*,-14.3%
Cc1cc(Br)cn2c(Cc3ccccc3)c(-c3cccc(Br)c3)nc12,7.1,-10.1%,u,x,u,-24.1%
Cc1nn(-c2ccccc2)c2c1N(CCCC(=O)NCc1ccc(N(C)C)cc1)C(=O)CS2,x,u,23.1µM*,8.4%,23.1µM*,-25.6%
Cc1ccc(C)c(Cn2c3ccccc3c3cnn(CC(=O)NCCCN4CCCCC4)c(=O)c32)c1,u,u,16.4µM*,3.9%,u,-100.0%
Cc1ccc2c(c1)C(c1ccccc1)N(C(=O)COc1ccc(Cl)cc1Cl)CC(=O)N2 (stereo not given),x,u,20.6µM*,2.9%,20.6µM*,-29.3%
